Data published in PubChem BioAssay (Tox21).
Inconclusive results are not listed. Active and inactive are the calls of the source. Unless noted, the call rests on the fitted dose curve; in most records, active means well fitted curve in the direction sought with a large enough effect in the repeat runs; inconclusive means weak or mixed curves; inactive means no such curve, though single readings can be large; an effect the other way counts as inactive or inconclusive.

Assays:
[1] = biological target: Retinoic acid receptor RXR-alpha (Homo sapiens) (UniProt P19793); assay: qHTS assay to identify small molecule agonists of the RXR signaling pathway (AID 1159527; calls by dose curve; further: nearly all actives have a fitted effect of over 35% in size)
How it was run: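 Agonist-mode beta-lactamase reporter assay: HEK 293T RXR-alpha-UAS-bla cells treated 16 hr at 37 C with compounds, 9-cis retinoic acid as positive control. LiveBLAzer FRET substrate, 405 nm excitation, 460/530 nm emission.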

[2] = qHTS assay to identify small molecule agonists of the RXR signaling pathway - cell viability counter screen (AID 1159529); further: series mostly up to about 77 µM; nearly all actives have a fitted effect of over 50% in size
How it was run: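 CellTiter-Glo luminescence gave viability in the wells also read for beta-lactamase. Cells (RXR-alpha-UAS-bla HEK 293T, 2% charcoal-stripped FBS medium) had 5 hr plating, then 16 hr compound exposure at 37 C; tetraoctyl ammonium bromide served as positive control.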

[3] = qHTS assay to identify small molecule antagonists of the retinoid acid receptor (RAR) signaling pathway - cell viability counter screen (AID 1159551); further: nearly all actives have a fitted effect of over 35% in size
How it was run: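 Measured by luminescent ATP detection, viability reflects C3RL4 cells treated 6 h at 37 C with test chemicals in the presence of 1 uM (final) retinol.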

[4] = qHTS assay to identify small molecule antagonists of the estrogen related receptor (ERR) signaling pathway from Tox21 library - cell viability counter screen (AID 1224834); further: nearly all actives have a fitted effect of over 30% in size
How it was run: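 Seeded ERR cells were rested 6 h at 37 C/5% CO2 before compounds, positive and negative controls or DMSO were added. Incubation continued for 17.5 h, and viability was then quantified by CellTiter-Fluor fluorescence.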

[5] = biological target: Luciferin 4-monooxygenase (Photinus pyralis) (UniProt P08659); assay: qHTS assay to identify small molecule inhibitors of firefly luciferase (AID 1224835); further: series mostly up to about 120 µM; nearly all actives have a fitted effect of over 25% in size
How it was run: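 Quantitative HTS format; KM concentrations of both substrates. Purified P. pyralis FLuc activity quantified from luminescence images.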

[6] = qHTS assay to identify small molecule agonists of the constitutive androstane receptor (CAR) signaling pathway - cell viability counter screen (AID 1224836); further: series mostly up to about 92 µM; nearly all actives have a fitted effect of over 45% in size
How it was run: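 Cell viability multiplexed with the CAR agonist screen: CellTiter-Fluor fluorescence after 23 hr at 37 C. HepG2-CYP2B6-hCAR cells got compounds at 15 concentrations with PK11195 at 0.75 uM final.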

[7] = qHTS assay to identify small molecule antagonists of the constitutive androstane receptor (CAR) signaling pathway - cell viability counter screen (AID 1224837); further: series mostly up to about 92 µM; nearly all actives have a fitted effect of over 45% in size
How it was run: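 To flag cytotoxic false antagonists, HepG2 hCAR/CYP2B6-2.2kb cells were treated 23 hr with 15-concentration compound series and 50 nM CITCO at 37 C/5% CO2; CellTiter-Fluor fluorescence was the measured end point.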

[8] = qHTS assay to identify small molecule antagonists of the estrogen related receptor signaling pathway with the pleiotropic PPARgamma coactivator (PGC) from Tox21 10K library - cell viability counter screen (AID 1224840; active means well fitted cell-killing curve with a large enough effect in the repeat runs, not every such curve was filed as active; further: nearly all actives have a fitted effect of over 40% in size)
How it was run: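 Seeded PGC/ERR cells (2,000/well, 6 h, 37 C/5% CO2) get compound by pin tool; 17.5 h incubation at 37 C; CellTiter-Fluor added, 30 min, fluorescence measured.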

[9] = qHTS assay to identify small molecule antagonists of the estrogen related receptor signaling pathway with the pleiotropic PPARgamma coactivator (PGC) from Tox21 10K library (AID 1224841; call rule not given here; further: series mostly up to about 92 µM; actives are mostly falling curves and most rising ones were filed inactive; nearly all actives have a fitted effect of over 50% in size)
How it was run: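 Test chemicals dissolved in DMSO were applied to pre-incubated (6 h) PGC/ERR cells at 2,000 cells/well for an 18 h, 37 C treatment; reporter luminescence was then read using One-Glo.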

[10] = qHTS assay to identify small molecule agonists of the estrogen related receptor signaling pathway with the pleiotropic PPARgamma coactivator (PGC) from Tox21 10K library (AID 1224842); further: nearly all actives have a fitted effect of over 15% in size
How it was run: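 PGC/ERR reporter cells (NTP line) were seeded 2,000 per well, rested 6 h at 37 C/5% CO2, then pin-dosed with compounds in DMSO for 18 h at 37 C; luciferase read by One-Glo luminescence after 30 min at room temperature.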

[11] = qHTS assay to identify small molecule antagonists of the retinoic acid receptor (RAR) signaling pathway (AID 1159552; further: nearly all actives have a fitted effect of over 50% in size)
How it was run: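 Luminescent RARE reporter read-out in C3RL4 cells: 6 hr co-treatment at 37 C of test compounds with retinol at 1 uM final. Cells plated overnight beforehand; luciferase reagent incubated 30 min at room temperature before reading.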

[12] = qHTS assay to identify small molecule agonists of the retinoic acid receptor (RAR) signaling pathway (AID 1159553)
How it was run: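 6 hr compound exposure (DMSO vehicle) of overnight-plated C3RL4 RARE-luc cells at 37 C; luminescence quantified after 30 min RT with luciferase reagent.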

[13] = biological target: Nuclear receptor subfamily 1 group I member 3 (Homo sapiens) (UniProt Q14994); assay: qHTS assay to identify small molecule antagonists of the constitutive androstane receptor (CAR) signaling pathway (AID 1224838);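 further: HepG2 cells stably expressing hCAR with CYP2B6 luciferase reporter stimulated by CITCO; nearly all actives have a fitted effect of over 40% in size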
How it was run: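 Human hepatoma HepG2 cells expressing hCAR and a CYP2B6 promoter (2.2 kb) luciferase construct; compound titration (15 points) with 50 nM CITCO final, 24 h at 37 C/5% CO2; luminescence via ONE-Glo after 30 min at room temperature.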

[14] = biological target: Nuclear receptor subfamily 1 group I member 3 (Homo sapiens) (UniProt Q14994); assay: qHTS assay to identify small molecule agonists of the constitutive androstane receptor (CAR) signaling pathway (AID 1224839);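 further: HepG2 cells stably carrying human CAR and a CYP2B6 luciferase reporter; series mostly up to about 92 µM; nearly all actives have a fitted effect of over 15% in size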
How it was run: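 Luminescent ONE-Glo read-out after 24 hr, 37 C exposure of double-stable HepG2-CYP2B6-hCAR reporter cells to a 15-point compound series, in the presence of 0.75 uM PK11195 (final).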

[15] = qHTS assay to identify small molecule antagonists of the estrogen related receptor (ERR) signaling pathway - cell viability counter screen (AID 1224818); further: series mostly up to about 46 µM
How it was run: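 Compounds dissolved in DMSO were applied to ERR cells seeded at 2,000 per well 6 h earlier. Cell viability followed 17.5 h later via 30-min CellTiter-Fluor fluorescence.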

[16] = qHTS assay to identify small molecule antagonists of the estrogen related receptor signaling pathway with the pleiotropic PPARgamma coactivator (PGC) cell viability counter screen (AID 1224822; further: series mostly up to about 46 µM)
How it was run: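 Counter screen for cell viability: PGC/ERR cells, 6 h pre-incubation after plating, 17.5 h compound exposure at 37 C, fluorescence from CellTiter-Fluor after 30 min.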

Measured: Potency

Chain of Retinoic acid receptor RXR-alpha (Homo sapiens) (P19793 whole entry, looked up): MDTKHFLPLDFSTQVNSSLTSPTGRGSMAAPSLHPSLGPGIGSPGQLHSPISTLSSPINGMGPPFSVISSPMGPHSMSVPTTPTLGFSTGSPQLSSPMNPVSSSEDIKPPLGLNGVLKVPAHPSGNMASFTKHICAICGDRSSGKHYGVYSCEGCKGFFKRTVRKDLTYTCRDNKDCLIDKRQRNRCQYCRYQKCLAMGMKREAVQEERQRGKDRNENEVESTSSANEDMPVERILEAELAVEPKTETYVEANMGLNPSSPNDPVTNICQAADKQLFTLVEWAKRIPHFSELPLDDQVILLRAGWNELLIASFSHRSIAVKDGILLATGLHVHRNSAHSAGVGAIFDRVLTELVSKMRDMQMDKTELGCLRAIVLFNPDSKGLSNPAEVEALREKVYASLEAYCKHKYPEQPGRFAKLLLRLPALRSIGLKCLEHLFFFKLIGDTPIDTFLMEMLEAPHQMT
Chain of Luciferin 4-monooxygenase (Photinus pyralis) (P08659 whole entry, looked up): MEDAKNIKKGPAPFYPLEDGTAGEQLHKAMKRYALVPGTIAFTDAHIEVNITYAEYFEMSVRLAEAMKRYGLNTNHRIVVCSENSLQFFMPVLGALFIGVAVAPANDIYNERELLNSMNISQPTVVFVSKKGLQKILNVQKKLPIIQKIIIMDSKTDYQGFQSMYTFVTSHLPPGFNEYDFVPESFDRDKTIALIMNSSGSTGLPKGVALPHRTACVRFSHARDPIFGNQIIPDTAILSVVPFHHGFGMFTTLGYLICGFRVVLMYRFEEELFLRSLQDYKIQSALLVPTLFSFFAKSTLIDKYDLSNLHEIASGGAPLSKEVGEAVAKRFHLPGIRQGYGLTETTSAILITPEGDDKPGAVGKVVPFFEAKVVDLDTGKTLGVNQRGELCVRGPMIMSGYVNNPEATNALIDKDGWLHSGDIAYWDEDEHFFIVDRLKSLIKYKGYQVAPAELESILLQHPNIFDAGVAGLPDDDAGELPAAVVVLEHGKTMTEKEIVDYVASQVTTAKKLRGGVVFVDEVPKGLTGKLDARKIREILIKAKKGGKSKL
Chain of Nuclear receptor subfamily 1 group I member 3 (Homo sapiens) (Q14994 whole entry, looked up): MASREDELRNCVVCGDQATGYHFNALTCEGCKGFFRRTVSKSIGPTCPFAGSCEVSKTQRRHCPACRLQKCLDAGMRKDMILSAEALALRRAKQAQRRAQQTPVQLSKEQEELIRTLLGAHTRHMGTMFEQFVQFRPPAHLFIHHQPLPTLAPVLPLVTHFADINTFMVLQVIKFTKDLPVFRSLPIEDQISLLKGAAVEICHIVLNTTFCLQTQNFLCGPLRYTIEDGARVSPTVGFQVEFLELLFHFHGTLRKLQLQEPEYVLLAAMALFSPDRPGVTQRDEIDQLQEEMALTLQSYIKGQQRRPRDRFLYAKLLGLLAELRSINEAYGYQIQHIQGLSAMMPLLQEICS

C=C(C)[C@@H]1CCC2=CC(=O)C[C@@H](C)[C@]2(C)C1
inactive: [1] | [2] | [3] | [4] | [5] | [6] | [7] | [8] | [9] | [10]

NC(=O)Nc1nc2ccccc2[nH]1
inactive: [1] | [2] | [11] | [12] | [4] | [5] | [6] | [7] | [13] | [14] | [8]

CCCCc1ccc(N)cc1
inactive: [1] | [2] | [3] | [4] | [5] | [7] | [13] | [14] | [8]

O=C(O)c1ccccc1-c1ccc(C(F)(F)F)cc1
inactive: [1] | [2] | [3] | [4] | [5] | [7] | [8]

COC(=O)CCCCCCCCC(=O)OC
inactive: [1] | [2] | [3] | [4] | [5] | [6] | [7] | [8] | [9] | [10]

CC(=O)OC(C)(C)C
inactive: [1] | [2] | [3] | [4] | [5] | [6] | [7] | [8] | [9] | [10]

O=C(O)c1ccccc1S
inactive: [1] | [2] | [3] | [4] | [5] | [7] | [13] | [14] | [8]

COc1cccc(OC)c1
inactive: [1] | [2] | [3] | [4] | [5] | [7] | [13] | [14] | [8]

O=C(O)C1CCC1
inactive: [1] | [2] | [3] | [4] | [5] | [7] | [8]

Nc1ccn(C2CO[C@H](CO)O2)c(=O)n1 (stereo partly specified)
inactive: [1] | [2] | [3] | [4] | [5] | [6] | [7] | [8] | [9] | [10]

Nc1[nH]c(=O)ncc1F
inactive: [1] | [2] | [3] | [4] | [5] | [6] | [7] | [8] | [9] | [10]

CC(C)=CCC/C(C)=C/C(=O)O
inactive: [1] | [2] | [3] | [4] | [5] | [7] | [8]

Nc1nc2c(ncn2CCC(CO)CO)c(=O)[nH]1
inactive: [1] | [2] | [3] | [4] | [5] | [6] | [7] | [8] | [9] | [10]

CN(C)N=Nc1ccccc1
inactive: [1] | [2] | [3] | [4] | [5] | [6] | [7] | [8] | [9]

NS(=O)(=O)c1cc(C2(O)NC(=O)c3ccccc32)ccc1Cl (stereo unspecified)
inactive: [1] | [2] | [4] | [5] | [7] | [8]

CC(C)[N+](C)(C)CC(O)COc1cccc2ccccc12 (stereo unspecified)
inactive: [1] | [2] | [4] | [5] | [6] | [7] | [13] | [14] | [8]

CC(C)(O)C(=O)c1ccc(OCCO)cc1
inactive: [1] | [2] | [4] | [5] | [6] | [7] | [8]

O=C1C(CCS(=O)c2ccccc2)C(=O)N(c2ccccc2)N1c1ccccc1 (stereo unspecified)
inactive: [1] | [2] | [4] | [6] | [7] | [13] | [14] | [8]

CN(C)CCOC(c1ccc(Cl)cc1)c1ccccn1 (stereo unspecified)
inactive: [1] | [2] | [4] | [5] | [6] | [7] | [13] | [14] | [8]

C/C=C1\C(=O)C[C@H]2[C@@H]3CCC4=CC(=O)CC[C@]4(C)[C@H]3CC[C@]12C
inactive: [1] | [2] | [4] | [5] | [6] | [7] | [13] | [8]

CCN(CC)C(=O)c1ccc(O)c(OC)c1
inactive: [1] | [2] | [15] | [16] | [4] | [5] | [6] | [7] | [13] | [14] | [8]
